Records with an inconclusive call do not appear. Active and inactive are the calls of the source. Unless noted, calls follow the shape of the full dose curve.
Legend:
[1] = Nuclear factor erythroid 2-related factor 2/antioxidant responsive element (Nrf2/ARE) small molecule agonists: luciferase reporter gene qHTS assay in human keratinocytes (AID 1919969); also: nearly all actives have a fitted effect of over 35% in size
[2] = molecular target: Gonadotropin-releasing hormone receptor (Homo sapiens) (UniProt P30968); experiment: Human gonadotropin-releasing hormone receptor (GnRHR) small molecule agonists, calcium flux assay in GnRHR-HEK293 cells (AID 1920063); also: nearly all actives have a fitted effect of over 35% in size
In short: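 Agonist mode: compounds at 15 concentrations, in triplicate, went onto calcium dye-loaded GnRHR-HEK293 cells. Intracellular calcium was then followed as 480/540 nm fluorescence at 1 s intervals over 3 min.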

[3] = molecular target: KiSS-1 receptor (Homo sapiens) (UniProt Q969F8); experiment: Human kisspeptin (KISS1R) small molecule agonists, calcium flux assay in KISS1R-HEK293 cells (AID 1920064; active = well fitted activation curve with a large enough effect in the repeat runs)
In short: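 Agonist mode: intracellular calcium rise tracked at 1 s intervals over 3 min (480/540 nm) immediately after compound addition to dye-loaded KISS1R-HEK293 stable cells. Each compound tested at 15 concentrations in triplicate.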

[4] = G protein-coupled receptor (GPCR) small molecule agonists, calcium flux assay: HEK293 wild type cell line counter screen (AID 1920065)
In short: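 Calcium flux counter screen: compound added in agonist mode at 15 concentrations in triplicate to dye-loaded parental HEK293 cells. Fluorescence (480/540) read kinetically for 3 min; ATP served as positive control.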

[5] = p53 small molecule agonists, cell-based qHTS assay with human liver microsomes (AID 1963577)
In short: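 p53RE-bla reporter cells were pre-incubated 5 h at 37 C, then treated with compounds plus human liver microsomes (0.5 mg/mL final) and NADPH (0.5 mg/mL final) for 16 h at 37 C. Beta-lactamase activity was read by LiveBLAzer fluorescence after 2 h at room temperature.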

[6] = p53 small molecule agonists, cell-based qHTS assay with rat liver microsomes (AID 1963578)
In short: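 p53RE-bla cells were exposed to compounds together with rat liver microsomes (0.5 mg/mL final) and NADPH (0.5 mg/mL final) for 16 h at 37 C, then read by LiveBLAzer beta-lactamase fluorescence after 2 h at room temperature.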

[7] = p53 small molecule agonists, cell-based qHTS assay with human liver microsomes: qHTS cell viability counter screen (AID 1963579); also: nearly all actives have a fitted effect of over 45% in size
In short: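 p53RE-bla cells (4,000/well) were pre-incubated 5 h at 37 C, then given compounds in DMSO plus human liver microsomes (0.5 mg/mL final) and NADPH (0.5 mg/mL final) for 16 h at 37 C. Viability was read by CellTiter-Glo luminescence.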

[8] = p53 small molecule agonists, cell-based qHTS assay with rat liver microsomes: qHTS cell viability counter screen (AID 1963580); also: nearly all actives have a fitted effect of over 45% in size
In short: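 Cytotoxicity counter screen: intracellular ATP measured by CellTiter-Glo luminescence in the same wells as the beta-lactamase reporter read, on HCT-116 p53RE-bla cells exposed 16 h at 37 C to compounds with rat liver microsomes and NADPH, each 0.5 mg/mL final.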

[9] = p53 small molecule agonists, cell-based qHTS assay: qHTS cell viability counter screen (AID 1963581); also: nearly all actives have a fitted effect of over 45% in size
In short: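 Counter screen read by CellTiter-Glo luminescence (ATP content, 30 min at room temperature), run in the same wells as the beta-lactamase reporter read. HCT-116 p53RE-bla cells saw compounds for 16 h at 37 C.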

[10] = p53 small molecule agonists, cell-based qHTS assay (AID 1963582; active = well fitted activation curve with a large enough effect in the signal ratio in the repeat runs, not every such curve was filed as active; the % refers to the signal ratio)
In short: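 Read-out is beta-lactamase FRET fluorescence after 2 h at room temperature with LiveBLAzer B/G substrate. p53 response element-bla cells were treated 16 h at 37 C with compounds in DMSO, added 5 h after seeding.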

[11] = molecular target: 5-hydroxytryptamine receptor 2A (Homo sapiens) (UniProt P28223); experiment: 5-hydroxytryptamine receptor 2A (HTR2A) small molecule antagonists, cell-based qHTS assay (AID 1963586); also: nearly all actives have a fitted effect of over 45% in size
In short: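 CHO cells stably expressing human HTR2A were plated for 18 h at 37 C, then loaded with calcium dye for 1 h. Compounds were preincubated 5 min at room temperature before DOI (4 nM solution) was added. Kinetic fluorescence was read for 3 min.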

[12] = molecular target: 5-hydroxytryptamine receptor 2A (Homo sapiens) (UniProt P28223); experiment: 5-hydroxytryptamine receptor 2A (HTR2A) small molecule agonists, cell-based qHTS assay (AID 1963587); also: nearly all actives have a fitted effect of over 30% in size
In short: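 CHO cells stably expressing human HTR2A, plated 18 h, loaded with calcium dye 1 h at 37 C. Agonist mode: compounds added and intracellular calcium fluorescence recorded kinetically for 2 min at 1 sec intervals.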

[13] = molecular target: Muscarinic acetylcholine receptor M1 (Homo sapiens) (UniProt P11229); experiment: Cholinergic receptor muscarinic 1 (CHRM1) small molecule antagonists, cell-based qHTS assay (AID 1963588); also: nearly all actives have a fitted effect of over 40% in size
In short: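 Compounds were tested at 15 concentrations in three independent runs. Dye-loaded CHRM1-CHO cells were exposed 5 min at room temperature before stimulation by acetylcholine added at 50nM. Intracellular calcium was read kinetically on FDSS for 3 min.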

[14] = molecular target: Muscarinic acetylcholine receptor M1 (Homo sapiens) (UniProt P11229); experiment: Cholinergic receptor muscarinic 1 (CHRM1) small molecule agonists, cell-based qHTS assay (AID 1963589); also: nearly all actives have a fitted effect of over 35% in size
In short: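 Agonist-mode calcium-flux screen: compounds at 15 concentrations, three independent runs, were pin-transferred onto dye-loaded human CHRM1-CHO cells. Fluorescence was then recorded kinetically every second over minutes.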

[15] = cAMP Responsive Elements (CRE) small molecule antagonists, cell-based qHTS assay (AID 1963591; active = well fitted inhibition curve with a large enough effect in the signal ratio in the repeat runs, not every such curve was filed as active; the % refers to the signal ratio)
In short: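 Antagonist mode: compounds are added alongside the adenylyl cyclase activator NKH477 (0.25 uM final) to CRE-bla HEK293T cells for 3 h. LiveBLAzer FRET substrate, 2 h at room temperature, reports bla expression.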

[16] = molecular target: Beta-2 adrenergic receptor (Homo sapiens) (UniProt P07550); experiment: Adrenergic beta2 receptor (ADRB2) small molecule antagonists, cell-based qHTS assay (AID 1963592); also: series mostly up to about 92 µM; nearly all actives have a fitted effect of over 50% in size
In short: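 Assay format: CHO-ADRB2 cells, 18-20hr seeding at 37C/5% CO2, then compound plus 1nM isoproterenol agonist mix for 0.5hr RT. Homogeneous time-resolved fluorescence cAMP detection after 1hr, expressed as 665/615 nm ratio.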

[17] = molecular target: Beta-2 adrenergic receptor (Homo sapiens) (UniProt P07550); experiment: Adrenergic beta2 receptor (ADRB2) small molecule agonists, cell-based qHTS assay (AID 1963593);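 also: CHO cells stably overexpressing human ADRB2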
In short: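 CHO cells stably over-expressing ADRB2 were plated overnight at 37C, then dosed with compounds plus a stimulation mix containing 100uM IBMX and 25uM Ro-20-1724 for 0.5hr at room temperature. cAMP was measured by HTRF competition, 1hr.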

[18] = molecular target: D(2) dopamine receptor (Homo sapiens) (UniProt P14416); experiment: Dopamine D2 receptor (DRD2) small molecule agonists, cell-based qHTS assay (AID 1963594); also: nearly all actives have a fitted effect of over 35% in size
In short: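 HEK293 cells stably expressing human DRD2, pre-treated with PDE inhibitor Ro20-1724 (0.1 mM final) and compound 10 min at room temperature, then stimulated with NKH477 (200nM […]) for 30 min. cAMP read by HTRF (665/620 nm).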

[19] = molecular target: D(2) dopamine receptor (Homo sapiens) (UniProt P14416); experiment: Dopamine D2 receptor (DRD2) small molecule antagonists, cell-based qHTS assay (AID 1963595; active = well fitted inhibition curve with a large enough effect in the signal ratio in the repeat runs, with a control signal flat; the % refers to the signal ratio)
In short: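 HTRF cAMP read-out at 665 and 620 nm emission (340 nm excitation). Antagonist mode: compounds were tested against 12 nM quinpirole in DRD2-HEK293 cells, with 200 nM NKH477 raising cAMP and 0.1 mM Ro20-1724 blocking its breakdown.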

[20] = cAMP Responsive Elements (CRE) small molecule agonists, cell-based qHTS assay (AID 1963590)
In short: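 Agonist mode: compound added to CRE-bla HEK 293T cells (2,000/well, 18 h after plating) for 3 h at 37 C/5% CO2. Reporter activity detected via FRET beta-lactamase substrate, 2 h room-temperature loading.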

Measured: Potency

Chain of D(2) dopamine receptor (Homo sapiens) (P14416 whole entry, looked up): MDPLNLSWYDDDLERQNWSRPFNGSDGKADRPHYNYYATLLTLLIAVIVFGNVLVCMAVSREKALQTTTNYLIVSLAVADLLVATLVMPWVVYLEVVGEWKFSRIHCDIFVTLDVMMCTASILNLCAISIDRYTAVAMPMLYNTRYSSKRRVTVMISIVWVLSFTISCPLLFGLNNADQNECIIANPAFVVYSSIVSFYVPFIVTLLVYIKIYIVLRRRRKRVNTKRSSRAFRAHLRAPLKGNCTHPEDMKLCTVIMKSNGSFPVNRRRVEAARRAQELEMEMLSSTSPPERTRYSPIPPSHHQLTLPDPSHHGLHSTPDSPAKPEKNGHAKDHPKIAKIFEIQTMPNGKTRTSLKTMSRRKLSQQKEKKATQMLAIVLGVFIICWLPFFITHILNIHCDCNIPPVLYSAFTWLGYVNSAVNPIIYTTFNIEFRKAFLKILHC
Chain of KiSS-1 receptor (Homo sapiens) (Q969F8 whole entry, looked up): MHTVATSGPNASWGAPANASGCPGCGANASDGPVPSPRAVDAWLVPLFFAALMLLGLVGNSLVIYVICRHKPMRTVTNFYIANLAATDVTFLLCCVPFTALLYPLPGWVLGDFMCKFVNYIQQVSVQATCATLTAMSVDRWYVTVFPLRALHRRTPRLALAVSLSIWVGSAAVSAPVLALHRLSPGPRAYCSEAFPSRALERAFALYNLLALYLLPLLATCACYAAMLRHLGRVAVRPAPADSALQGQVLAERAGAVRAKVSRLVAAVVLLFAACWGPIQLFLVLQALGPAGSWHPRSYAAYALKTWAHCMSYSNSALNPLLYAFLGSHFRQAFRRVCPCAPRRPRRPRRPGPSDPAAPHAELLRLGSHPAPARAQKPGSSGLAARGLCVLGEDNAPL
Chain of Beta-2 adrenergic receptor (Homo sapiens) (P07550 whole entry, looked up): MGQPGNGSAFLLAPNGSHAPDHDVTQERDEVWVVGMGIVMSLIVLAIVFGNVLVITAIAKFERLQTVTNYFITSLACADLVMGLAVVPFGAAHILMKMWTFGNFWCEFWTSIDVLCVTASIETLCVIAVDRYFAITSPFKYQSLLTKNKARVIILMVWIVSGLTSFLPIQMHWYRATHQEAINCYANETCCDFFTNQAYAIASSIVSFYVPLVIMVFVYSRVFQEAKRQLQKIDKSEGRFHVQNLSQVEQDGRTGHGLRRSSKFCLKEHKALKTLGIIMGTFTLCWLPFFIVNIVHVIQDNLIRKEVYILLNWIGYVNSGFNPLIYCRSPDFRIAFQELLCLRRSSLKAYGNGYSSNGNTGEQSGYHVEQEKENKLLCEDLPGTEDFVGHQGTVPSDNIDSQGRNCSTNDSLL
Chain of 5-hydroxytryptamine receptor 2A (Homo sapiens) (P28223 whole entry, looked up): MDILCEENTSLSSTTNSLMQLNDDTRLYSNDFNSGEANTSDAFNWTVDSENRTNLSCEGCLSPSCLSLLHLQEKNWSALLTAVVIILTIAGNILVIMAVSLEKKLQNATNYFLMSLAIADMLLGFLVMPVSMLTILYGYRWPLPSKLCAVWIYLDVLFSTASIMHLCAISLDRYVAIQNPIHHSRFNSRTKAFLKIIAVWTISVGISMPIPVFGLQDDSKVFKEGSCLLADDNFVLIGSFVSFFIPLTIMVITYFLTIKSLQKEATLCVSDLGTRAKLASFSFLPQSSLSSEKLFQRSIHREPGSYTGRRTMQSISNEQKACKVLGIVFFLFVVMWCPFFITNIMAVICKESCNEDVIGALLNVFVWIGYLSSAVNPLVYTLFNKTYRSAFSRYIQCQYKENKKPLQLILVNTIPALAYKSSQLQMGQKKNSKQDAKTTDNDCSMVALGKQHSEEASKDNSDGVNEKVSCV
Chain of Gonadotropin-releasing hormone receptor (Homo sapiens) (P30968 whole entry, looked up): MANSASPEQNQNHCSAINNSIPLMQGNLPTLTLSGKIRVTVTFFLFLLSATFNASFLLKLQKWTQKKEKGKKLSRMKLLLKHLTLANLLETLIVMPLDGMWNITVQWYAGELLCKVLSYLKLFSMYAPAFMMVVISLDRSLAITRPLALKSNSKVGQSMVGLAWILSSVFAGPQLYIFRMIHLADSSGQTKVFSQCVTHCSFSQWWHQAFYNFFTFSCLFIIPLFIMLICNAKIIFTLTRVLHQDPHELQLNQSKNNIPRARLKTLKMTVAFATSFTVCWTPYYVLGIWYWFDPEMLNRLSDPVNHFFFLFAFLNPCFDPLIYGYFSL
Chain of Muscarinic acetylcholine receptor M1 (Homo sapiens) (P11229 whole entry, looked up): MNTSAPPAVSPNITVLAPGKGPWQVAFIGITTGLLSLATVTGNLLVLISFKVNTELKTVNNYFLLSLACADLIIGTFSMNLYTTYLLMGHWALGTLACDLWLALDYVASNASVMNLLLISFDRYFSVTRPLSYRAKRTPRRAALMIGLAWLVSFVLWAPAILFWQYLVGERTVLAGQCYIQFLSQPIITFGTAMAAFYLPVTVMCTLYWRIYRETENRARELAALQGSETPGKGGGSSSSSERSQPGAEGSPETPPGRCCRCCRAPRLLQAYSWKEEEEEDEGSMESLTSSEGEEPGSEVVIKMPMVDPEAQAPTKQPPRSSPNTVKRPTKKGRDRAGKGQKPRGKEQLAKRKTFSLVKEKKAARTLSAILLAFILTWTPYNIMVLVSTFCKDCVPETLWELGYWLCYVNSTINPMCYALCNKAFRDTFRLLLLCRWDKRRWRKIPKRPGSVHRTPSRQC

C=CC(=O)O[C@H]1C[C@@H]2CC[C@@]1(C)C2(C)C
not listed: [20]
inactive: all other assays above

C/C(Cl)=C/CCl
not listed: [17]
inactive: all other assays above

CCCCCCCCN(C)C
not listed: [15]
inactive: all other assays above

CCCCCCCCC1CCC(=O)O1 (centres undefined)
not listed: [16]
inactive: all other assays above

CC1CCCC(=O)C1=O (centres undefined)
not listed: [19]
inactive: all other assays above

Cc1ccccc1C(=O)N1CC/C(=N\OS(=O)(=O)O)c2ccc(Cl)cc21
not listed: [20]
inactive: all other assays above

CC(=O)OCC1=C(C(=O)O)N2C(=O)[C@@H](NC(=O)Cc3cccs3)[C@H]2SC1
inactive: all assays above

Source: PubChem BioAssay (Tox21)
